Measurements as given in ChEMBL document CHEMBL3988442, “University of Dundee, Small-Polar-MMV Screening Library” (2021).
Among all 38,000 compounds or so, about 1,200 (3.2%) showed an effect of 50% or more. The median lay at about -58%. The entries come from a sample that favours strong results as a whole.

What follows are molecules tested on Plasmodium falciparum (assay: Calibr Malaria Delayed Death Assay SOP). Settings: concentration 4.99e-06 (unit not given; other assays of the set use mol/L).
Type: functional, organism-based
Design: scale not given: in the data most compounds retested in dose-response had high values
With CC(C)C1CCC(N2CCN(CCCS(C)(=O)=O)CC2)CC1 (stereo not drawn) the “Percent Effect” value was 11.68%. CNS(=O)(=O)CC(=O)N(Cc1c(F)cccc1Cl)C1CC1 was tested, and the “Percent Effect” value was -68.94%. CCS(=O)(=O)N1CCc2ccc(NC(=O)Nc3cccc(C)c3)cc21 was tested, and the “Percent Effect” value was -42.73%. In the case of CCn1cnnc1CNC(=O)c1cc(F)ccc1OC, the “Percent Effect” value is reported as -155.2%. For CC(=O)NCC1CCCN(Cc2nc(Cc3ccccc3F)no2)C1 (stereo not drawn), the “Percent Effect” value was -62.96%. O=C(NCCOc1ccc(Cl)cn1)NCCc1ccccn1 was tested, and the “Percent Effect” value was -11.42%. For O=c1c(CN2CCSCC2)coc(O)c1CN1CCCC1, the “Percent Effect” value was -11.49%. In the case of COc1ccc(CNCC2CCN(CCO)CC2)cc1F, the “Percent Effect” value is reported as 57.05%. COc1ccc(C[C@H]2CN(Cc3ccoc3)CC[C@@H]2OC)cc1.O=C(O)C(F)(F)F was tested, and the “Percent Effect” value was 63.43%. For Cc1nn(CC(=O)N2CCN(Cc3cnn(C)c3C)CC2)cc1Cl, the “Percent Effect” value was -81.13%. CC(NC(=O)CSCC(N)=O)c1ccc(Oc2ccccc2)cc1 (stereo not drawn) was tested, and the “Percent Effect” value was -26.87%. Cn1nc(CN2CCC(c3ccncc3)CC2)c2c(Cl)cccc21 was tested, and the “Percent Effect” value was -16.19%. CCN(CC)S(=O)(=O)CC(=O)N1CCc2ccc(F)cc21 was tested, and the “Percent Effect” value was -118.6%. CCn1cc(CN2CCN(C(=O)c3cc(C)c(C)s3)CC2)c(C)n1 was tested, and the “Percent Effect” value was -80.19%. In the case of OC(CNC1CCSCC1)c1cccc(OCc2ccccc2)c1 (stereo not drawn), the “Percent Effect” value is reported as 73.71%. With Cc1cc(C)n(-c2cccc(C(=O)Nc3n[nH]c(C4CCCO4)n3)c2)n1 (stereo not drawn) the “Percent Effect” value was -55.68%. In the case of COc1c(F)cc(-c2cccc3c2OC(CN)C3)cc1F (stereo not drawn), the “Percent Effect” value is reported as 35.23%. CN1CC[C@H](N(Cc2ccccc2)CC2CC2)C[C@H](O)C1 was tested, and the “Percent Effect” value was 80.63%. In the case of CC(=O)c1cc2ncc(C(=O)NC3CC3)cc2[nH]1, the “Percent Effect” value is reported as -111.2%. Cc1ccc2c(c1)C1(CC2)CCN(CC(=O)O)CC1.O=C(O)C(F)(F)F was tested, and the “Percent Effect” value was -81.36%. With c1ccc(-n2cnnc2CCCN2CCOCC2)cc1 the “Percent Effect” value was -26.23%. In the case of CC1c2ccsc2CCN1Cc1cc2c(cc1O)OCO2 (stereo not drawn), the “Percent Effect” value is reported as 25.38%. For Cc1nn(CC(=O)O)c(C)c1NS(=O)(=O)c1cc2ccccc2s1, the “Percent Effect” value was -90.75%. With Cc1cccc(CNC2CCCc3c2cnn3C)c1.Cl (stereo not drawn) the “Percent Effect” value was -40.76%. In the case of CCN(CC1CN(Cc2ncc[nH]2)CCO1)c1cccnn1 (stereo not drawn), the “Percent Effect” value is reported as -7.517%. With CCCn1nccc1C(=O)Nc1nc(C)c(C)s1 the “Percent Effect” value was -95.22%. With CCc1[nH]c2c(CNc3cc(C)nc(NC)n3)cc(C)cc2c1C the “Percent Effect” value was 84.97%. CCn1ccc(-c2nnc(SCC(=O)NCC(C)C)n2CC)n1 was tested, and the “Percent Effect” value was -143.1%. In the case of CC[C@@H](C)[C@@H](N)C(=O)Nc1cccc(-c2cnc(NCCO)nc2)c1, the “Percent Effect” value is reported as -39.72%. For Cc1ccc(OCCNC(=O)C2CCOCC2)c(C)c1, the “Percent Effect” value was -53.04%. With COc1ccc(C)cc1CN1CCN(Cc2nccn2C)CC1 the “Percent Effect” value was -87.98%. CN(Cc1cccc(F)c1)C1CCN(CCc2ccccn2)CC1 was tested, and the “Percent Effect” value was -78.69%. In the case of Cc1ccc(C(CNCc2ccc(C#N)cc2)N2CCOCC2)s1 (stereo not drawn), the “Percent Effect” value is reported as 50.98%. In the case of CN(C(=O)Nc1nncs1)C1CCN(c2ccccc2Cl)C1=O (stereo not drawn), the “Percent Effect” value is reported as -21.66%. CCN1CC2(CCC1=O)CCN(Cc1cscn1)CC2 was tested, and the “Percent Effect” value was -71.85%. In the case of CCCNc1cc(C(=O)N2CCOCC2)nc(C)n1, the “Percent Effect” value is reported as -41.3%. In the case of CCC(Nc1nc(C)nc2onc(C)c12)c1cccs1 (stereo not drawn), the “Percent Effect” value is reported as 19.14%. For O=C(c1cscn1)N1CCCCC1c1nc2cc(F)ccc2[nH]1 (stereo not drawn), the “Percent Effect” value was -66.74%. For N#Cc1ccccc1CN1CCCC(c2nccn2CC2CC2)C1 (stereo not drawn), the “Percent Effect” value was 10.64%. With Cn1c2c(c(=O)n1C)CN(C(=O)c1cnccn1)CCC2 the “Percent Effect” value was -106.6%. In the case of CC(=O)N1CC[C@H]2[C@H](C[C@@H](Cn3cncn3)N2c2nccs2)C1.O=C(O)C(F)(F)F, the “Percent Effect” value is reported as -37.22%. For CNc1cc(C)nc(-c2cc(NCCO)nc3[nH]ccc23)n1, the “Percent Effect” value was -113.9%. Cn1cc(-c2cnc(N3CCOCC3)nc2)cc1C(=O)NCCC#N.O=C(O)C(F)(F)F was tested, and the “Percent Effect” value was -137.7%. With O=C(O)C(F)(F)F.O=S(=O)(C1CC1)N1CCO[C@H]2[C@H](Oc3cccnc3)CC[C@@H]21 the “Percent Effect” value was -58.06%. In the case of CN(Cc1cccnc1)CC1CC12CCN(Cc1nccs1)CC2 (stereo not drawn), the “Percent Effect” value is reported as -24.57%. With O=C1NC(c2ccccc2)=N[C@@]12CC[C@@H]1CN(Cc3ccco3)C[C@@H]12 the “Percent Effect” value was 17.95%. With COc1ccc(Nc2c[nH]c(=O)[nH]c2=O)cc1 the “Percent Effect” value was -70.96%. With CCN(CC)C(=O)C1CCCN(CC(=O)Nc2c(C)nn(CC)c2C)C1 (stereo not drawn) the “Percent Effect” value was -43.93%. With Fc1ccccc1C1(CNC2CCOC3(CCOCC3)C2)CCCC1 (stereo not drawn) the “Percent Effect” value was 75.67%. CSc1cccc(NC(=O)CCC(=O)Nc2nccs2)c1 was tested, and the “Percent Effect” value was -6.233%. For N#CCCN(C(=O)CN1CCCC1c1ccccc1Cl)c1ccccc1 (stereo not drawn), the “Percent Effect” value was 38.72%. O=C(CN1C=Nc2ccccc2S1(=O)=O)NCc1ccccc1F was tested, and the “Percent Effect” value was -61.62%. With Cc1csc2c(N3CCC(Cn4cc(C(C)(C)O)nn4)CC3)ncnc12 the “Percent Effect” value was -16.92%. With O=C(Nc1ccccc1Oc1cccc(F)c1)C1CCS(=O)(=O)C1 (stereo not drawn) the “Percent Effect” value was -81.74%. For CC(NC1CCN(CCS(C)(=O)=O)CC1)c1ccc(Cl)cc1 (stereo not drawn), the “Percent Effect” value was 56.47%. In the case of COc1ccc(CNC(=O)C2=NN(c3ccc(C)cc3)C(=O)CN2)cc1, the “Percent Effect” value is reported as 74.74%. In the case of Cc1cc(C)n(C2CN(CC(=O)N(C)Cc3ccco3)C2)n1, the “Percent Effect” value is reported as -70.44%. With CC(C)NC(=O)N1CCC2(CC(=O)N(c3cccc(F)c3)C2)C1 (stereo not drawn) the “Percent Effect” value was -10.77%. Clc1ccccc1C1(c2ccnc(-c3ccncc3)n2)CCNCC1 was tested, and the “Percent Effect” value was 82.92%. Cc1ccc(O)c(CNc2cccc(CN3CCSCC3)c2)n1 was tested, and the “Percent Effect” value was -16.46%. CN1CCN(c2ccc(NC(=O)c3ccccn3)c(C(F)(F)F)c2)CC1 was tested, and the “Percent Effect” value was -41.85%. Cc1nc(-c2cccc(N3CCC(N4CCCC4)CC3)c2)cs1 was tested, and the “Percent Effect” value was 70.2%. In the case of Cc1c(C)n(Cc2ccncc2)c2nc3c(c(N)c12)CCCC3, the “Percent Effect” value is reported as -16.59%. CCC(OC)C(=O)NCc1cc2n(n1)CCCN(C1CCCCC1)C2 (stereo not drawn) was tested, and the “Percent Effect” value was -16.19%. With Cc1ccc(C(=O)O)cc1CNC(=O)CN1CC[C@](C)(O)C(C)(C)C1 the “Percent Effect” value was -2.954%. For O=C(O)C(F)(F)F.O=C(O)C(F)(F)F.c1ccc(CN2C[C@H]3CCC[C@@]3(COCC3CC3)C2)nc1, the “Percent Effect” value was -73.03%. In the case of O=C(O)C(F)(F)F.O=C(O)C(F)(F)F.c1cc2c(cc1CN1CC[C@H]3CO[C@H](CN4CCCC4)[C@H]3C1)OCO2, the “Percent Effect” value is reported as 77.9%. For COCCC1COC2(CCN(C(=O)c3cccnc3)CC2)C1.O=C(O)C(F)(F)F (stereo not drawn), the “Percent Effect” value was -117.3%. For COCC[C@]1(O)CCN(Cc2nc(C(C)C)cs2)C[C@H]1C, the “Percent Effect” value was -100.7%. With CC(c1ccncc1)N(C)S(C)(=O)=O (stereo not drawn) the “Percent Effect” value was -81.75%. In the case of Cc1ccsc1CN(C)Cn1nccc1-c1cccnc1, the “Percent Effect” value is reported as -75.2%. With O=c1c(NCc2ccccn2)c(NCC(O)CN2CCOCC2)c1=O (stereo not drawn) the “Percent Effect” value was -115.3%. CN(C)CCNC(=O)c1ccn(-c2ccc3ccccn23)n1.O=C(O)C(F)(F)F was tested, and the “Percent Effect” value was 83.48%. For Cc1ccc(C(=O)N2CCc3nc4c(C)csc4c(=O)n3CC2)cn1, the “Percent Effect” value was -115%. CCN1CCN(C2CCN(Cc3ncc(C(C)(C)C)o3)CC2)C1=O was tested, and the “Percent Effect” value was 51.71%. In the case of CN(C)C1CCN(c2cc(-c3ccccc3)nc3ccnn23)C1 (stereo not drawn), the “Percent Effect” value is reported as 51.07%. For Cc1cc(S(C)(=O)=O)c(C)c(S(=O)(=O)N2CCCCCC2)c1, the “Percent Effect” value was -98.91%. In the case of CN(C)CCNC(=O)C1Cc2nc(-c3ccsc3)sc2N1CC1CC1.O=C(O)C(F)(F)F (stereo not drawn), the “Percent Effect” value is reported as 9.733%. c1cnc(N2CC3(CCN(C4CCOC4)CC3)c3ccccc32)nc1 (stereo not drawn) was tested, and the “Percent Effect” value was -111.6%. O=C(c1ccon1)N1CCN(c2ccncc2Cl)CC1 was tested, and the “Percent Effect” value was -22.81%. With N#CC1COCCN1C(=O)c1ccc2cc[nH]c2c1 (stereo not drawn) the “Percent Effect” value was -76.07%. With COc1cccc(Cn2ncnc2CNC(C)=O)c1 the “Percent Effect” value was -17.74%. Cc1nc(NC2(CN3CCCCC3)CCCCC2)c2cnn(C)c2n1 was tested, and the “Percent Effect” value was 54.86%. In the case of COc1nccc(N2CC[C@@H](N3CCC(O)CC3)[C@H](O)C2)c1C#N, the “Percent Effect” value is reported as -80.42%. With FC1(F)CCN(Cc2cccnc2)CC12CCN(c1cnccn1)C2.O=C(O)C(F)(F)F.O=C(O)C(F)(F)F.O=C(O)C(F)(F)F (stereo not drawn) the “Percent Effect” value was -45.54%. For Cc1ccc(CN2CCCn3c(nc(Cn4ccnc4)cc3=O)C2)s1, the “Percent Effect” value was -9.733%. CNc1nc(C)cc(NCc2cc(C)cc3c(C)c(C)[nH]c23)n1 was tested, and the “Percent Effect” value was 92.52%. Cc1cccc(NC(=O)[C@@H]2CCCN2Cc2nc3ccccc3o2)n1 was tested, and the “Percent Effect” value was -70.67%. COCCNc1cc(C)nn2cnnc12 was tested, and the “Percent Effect” value was -138.9%. In the case of O=C(O)C(F)(F)F.O=c1cccnn1CC1CN(CC2CCCC2)Cc2nccn2C1 (stereo not drawn), the “Percent Effect” value is reported as -25.12%. For O=C(O)C(F)(F)F.O=C([C@@H]1C[C@@H]2CCN(C3CCOCC3)C[C@H]2O1)N1CCOCC1, the “Percent Effect” value was -14.29%. With CC(C)(C)c1ncc(CNc2ccccc2SCCC(N)=O)s1 the “Percent Effect” value was -73.84%. In the case of CN(Cc1ccco1)[C@@H]1CN(Cc2nccs2)C[C@@H]2CCCO[C@@H]21.O=C(O)C(F)(F)F.O=C(O)C(F)(F)F, the “Percent Effect” value is reported as 29.14%. Cc1sc2nc(CCN)nc(N3CCS(=O)(=O)CC3)c2c1C was tested, and the “Percent Effect” value was -119.4%. For Cc1ccoc1C(=O)N1C[C@@H](OCC2CCOCC2)[C@H]2OCCC[C@H]21, the “Percent Effect” value was 0.5559%. In the case of O=C(c1cc(-c2ccn(CC3CC3)n2)n2ccccc12)N1CCCO1, the “Percent Effect” value is reported as -90.15%. With O=C1NC(C(=O)NCc2cccnc2Oc2ccc(F)c(F)c2)CO1 (stereo not drawn) the “Percent Effect” value was -127.9%. Cn1ccnc1CN1CCCCC1c1nc(-c2ccccc2)no1 (stereo not drawn) was tested, and the “Percent Effect” value was -149.2%.
